Assay outcomes as filed in PubChem.
SARS PLpro yeast = blocks SARS-CoV papain-like protease in a yeast assay; Potency, µM (highest dose often 32.9 µM), inactives show at the highest dose activity, positive = growth rescue, hits mostly activators; 0.19% of 330,000 active; S. cerevisiae expressing SARS-CoV PLpro, growth rescue; AID 485353; calls by dose curve; note: 0% is about no effect; nearly all actives have a fitted effect of over 55% in size
Pf growth 48h = P. falciparum growth inhibition at 48 hours (one generation) | 5.9% of 310,000 active | Potency, µM (top dose mostly 28.7 µM), inactives show top-dose activity change, negative = inhibition, actives largely listed as inhibitors | P. falciparum luciferase growth in erythrocytes, 48 h; note: % is set by controls: 0 for no effect and ±100 for the full control effect
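Parasite viability was followed by luminescence of a genomically integrated firefly luciferase. Cultures held 0.1% parasitemia at 2% hematocrit (final), incubated under 5% CO2 at 37 C.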
Sm TGR block = inhibitors of Schistosoma mansoni thioredoxin glutathione reductase | purified TGR, DTNB reduction, TNB absorbance 405 nm | Potency, µM (doses to about 114 µM), inactives show top-dose activity change, negative = inhibition, actives largely listed as inhibitors | 3% of 360,000 active | AID 485364; note: % is set by controls: 0 for no effect and ±100 for the full control effect; nearly all actives have a fitted effect of over 60% in size
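First, TGR (20 nM dispensed) and NADPH were mixed with compound. Second, a 15 min room-temperature incubation followed. Third, further NADPH and then DTNB were added to start the reaction. Finally, TNB absorbance was monitored kinetically.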
Pf growth 96h = P. falciparum growth inhibition at 96 hours; Potency, µM (highest dose often 28.7 µM), inactives show at the top dose activity change, negative = inhibition, actives largely listed as inhibitors; 6.9% of 320,000 active; AID 504834; P. falciparum luciferase reporter growth, 96 h; note: % is set by controls: 0 for no effect and ±100 for the full control effect
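Two parasite generations (96 h, 37 C, 5% CO2) of compound exposure in infected erythrocytes (0.05% parasitemia, 2% hematocrit). Luciferase-reporter P. falciparum; decreased luminescence indicates inhibited growth, aimed at apicoplast-acting delayed death.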
* marks the source's active call; other numbers are inactive results; ? = inconclusive; . = no result given; [ ] = another dose, or the depositor's remark. Only some compounds are listed: those with a hit (about 12% of all), similar ones and a draw of the others. Unless noted, calls come from the whole dose curve; as a rule, active = well fitted curve in the direction sought with a large enough effect; inconclusive = small, poorly fitted or top-dose-only effect, or another doubt; inactive = no such curve, though single readings can be large; an effect the other way counts as inactive or inconclusive. Potency is the fitted concentration of half-maximal effect.

SMILES | SARS PLpro yeast | Pf growth 48h | Sm TGR block | Pf growth 96h
CCOc1ccc2[nH]c(=O)c(CN(CCO)Cc3nnnn3CCc3ccccc3)cc2c1 | 0% | . | -11% | 22%
CC1C(=O)N2CCCc3cc(NC(=O)C(=O)NCc4cccnc4)cc1c32 (centres undefined) | 1% | ? | 0% | ?
COc1cc2cc(CN(CCCN3CCOCC3)Cc3nnnn3Cc3ccccc3)c(=O)[nH]c2cc1OC | 0% | -14% | 0% | 6%
COc1cccc(NC(=O)Cn2cc(C(=O)C3CCCCC3)c3ccccc32)c1 | . | . | 3% | .
CCOC(=O)CN(C(=O)CSc1nnc2c(n1)[nH]c1c(C)cc(C)cc12)c1ccccc1 | 12% | . | 0% | ?
COc1ccccc1OC[C@H](O)COC(N)=O | . | 2%[12.8 µM] | . | -9%[12.8 µM]
COc1cccc(-c2c(-c3cc(OC)cc(OC)c3)n(C)c3ccc(-c4ccc5cc[nH]c5c4)cc23)c1 | 0% | . | . | .
Oc1ccc(Br)cc1-c1cc(-c2ccccc2F)[nH]n1 | 0% | 9.3µM* | 2% | 5%[5.75 µM]
COC(=O)CC1C(=O)NCCN1Cc1cn(-c2ccc(C)cc2)nc1-c1cccc(C)c1 (centres undefined) | 1% | ? | 0% | 10µM*
COC(=O)c1cccc(NC(=O)CN2CCOCC2)c1 | -1% | 34% | -29% | 10µM*
COc1ccc(C(C)=O)cc1CSc1nnnn1-c1ccc(O)cc1 | 0% | -2% | 7.1µM* | -3%
CN(C)c1ccccc1C(=O)N1CCCC(Nc2ccc(F)cc2)C1 (centres undefined) | 2% | -9% | -28% | 13µM*
COc1ccc2cc3cc(C(=O)NC(C)C)oc3nc2c1 | -17% | . | 8% | 2.9µM*
COc1cc(CNCCN2CCOCC2)ccc1OCc1ccccc1Cl | -1% | ? | 7% | 12µM*
CN(C)c1ccc(/C=C/C(=O)c2ccccc2)cc1[N+](=O)[O-] | 3% | 106% | 9% | 9.3µM*
CN1[C@@H]2CC[C@H]1CC(OC(=O)C(O)c1ccccc1)C2 (some centres undefined) | . | -10% | 4% | 2%
CC(=O)c1ccc(NC(=O)C2CCCNC2=O)cc1 (centres undefined) | -2% | 15% | 3% | 5.2µM*
COc1ccccc1CNC(=O)CN1C(=O)NC(c2ccccc2)(c2ccc(C)c(C)c2)C1=O (centres undefined) | 1% | 9.3µM* | 23% | 9.3µM*
COc1ccc(CCNC(=O)CCc2c(C)nc3c4c(C)cc(C)nc4nn3c2C)cc1OC | . | . | 3% | .
Cc1ccccc1NC1=NC(=S)N(c2ccccc2)C12CCCCC2 | -13% | ? | -17% | 10µM*
[O-][n+]1cccc2c(Br)cc(Br)c(O)c21 | -21% | 12% | 7.9µM* | 0%
CCN(CC)S(=O)(=O)c1ccc(N(C)C)c(NC(=O)CSCc2c(C)noc2C)c1 | 3% | ? | -6% | -27%
CCOc1cc2[nH]c(=O)n(CCC(=O)N3CCN(c4ccccc4OC)CC3)c(=O)c2cc1OCC | 3% | ? | 1% | 12µM*
COc1ccc(C)cc1NS(=O)(=O)c1ccc2oc(=O)c3ncn(C)c3c2c1 | . | . | 4% | .
CCN(CC)c1ccc(S(=O)(=O)N(CC)CC)cc1NC(=O)C1CCCC1 | 0% | 15µM* | 4% | ?
SMILES | SARS PLpro yeast | Pf growth 48h | Sm TGR block | Pf growth 96h
CC(=O)NC[C@@H]1CN(c2ccc(N3CCOCC3)c(F)c2)C(=O)O1 | . | -1% | . | 15µM*
CCOc1ccc(-c2c(=O)n(OCc3ccc([N+](=O)[O-])cc3)c3ccccc3[n+]2[O-])cc1 | 3% | 40% | -5% | 12µM*
CCCn1c(O)c(N=NC(=O)c2cccnc2)c2cc(Br)ccc21 | -3% | 5.9µM* | 1% | 5.9µM*
Cc1ccccc1NC(=O)CSc1cn(CC(=O)N(C(C)C)C(C)C)c2ccccc12 | . | . | 1% | .
CC(=O)Oc1ccc(C)cc1 | . | -13% | . | -15%
Cc1ccc(-n2nc(C)c3nc(CCC(=O)Nc4ccc(F)cc4)c(=O)n(C)c32)cc1 | . | . | 1% | .
CCCCS(=O)CC(CS(=O)CCCC)OC(=O)c1ccccc1 (centres undefined) | 2% | 3% | 0% | 6.6µM*
CCOC(=O)Nc1ccc2c(c1)N(CCCN(C)C)c1ccccc1CC2 | -16% | ? | 10% | 13µM*
O=C(OCc1ccccc1)c1cc(S(=O)(=O)N2CCCCC2)ccc1N1CCOCC1 | -5% | ? | 2% | 12µM*
Cc1cc(C(=O)N2CCN(S(=O)(=O)c3ccc(C)c(C)c3)CC2)no1 | 5% | 0% | 0% | -12%
Cc1ccc(C(=O)Nc2ccc(S(=O)(=O)N3CCCC3)cc2)cc1 | 3% | -28% | 4% | 20%
CCOC(=O)c1c(-c2ccccc2)oc2ccc(O)c(CN3CCN(C)CC3)c12 | -2% | 3.7µM* | -10% | 3.3µM*
COc1ccc(N2C(=O)CC(Cc3ccccc3OC)C2=O)cc1 (centres undefined) | -2% | 0% | 2% | ?
CN(C)S(=O)(=O)c1ccc(NC(=O)CNc2cc(S(=O)(=O)N3CCCC3)ccc2OCC(F)(F)F)cc1 | 13% | ? | 3% | 13µM*
CC(C)C(C(=O)NCc1ccco1)N(C(=O)CNS(=O)(=O)c1ccccc1)C1CCCC1 (centres undefined) | 3% | ? | -32% | -14%
C=CCOc1ccc(C(=O)Nc2ccccc2C(=O)NCc2cccnc2)cc1 | -7% | 12µM* | 40µM* | 12%
Cc1cc(Nc2cccc(Cl)c2)c2ccccc2n1 | 1% | ? | 2% | 8%
O=C(c1ccc([N+](=O)[O-])cc1)N1CCC(Cc2ccccc2)CC1 | 2% | -3% | 0% | ?
COc1cccc(CNC(=O)CN2C(=O)CSc3ccc(S(=O)(=O)N(C)C)cc32)c1 | . | . | 8% | .
Cc1ccc(S(=O)(=O)N2CCCCC2)cc1C(=O)N(C)CC(=O)Nc1ccc(Cl)c(C(F)(F)F)c1 | -2% | ? | 4% | ?
CC(C)C[C@H](NC(=O)c1[nH]cnc1C(=O)Nc1ccccc1)C(=O)OC(C)(C)C | -11% | 13µM* | -24% | ?
CCc1ccc(S(=O)(=O)N(C(=O)c2ccncc2)c2ccc(OC(=O)c3ccncc3)cc2)cc1 | -56% | 2% | -16% | ?
Cc1ccc(C)c(NC(=S)NNC(=O)c2csc(C)c2C)c1 | -7% | 15% | -2% | 30%
CCOc1ccc(CCNC(=O)CCc2c(C)nc3c(-c4ccccc4)c(C)nn3c2C)cc1OCC | . | . | -9% | .
CN(C)CCOC(=O)[C@@H](c1ccccc1)C1(O)CCCC1 | . | 36% | . | 48%
CCSc1nc2c(sc3ccccc32)c(=O)n1C(C)C | 15% | . | 4% | 13µM*
Nc1nonc1-n1nnc(C(=O)N/N=C/c2ccc(Br)cc2)c1-c1ccc2c(c1)OCO2 | 0% | 0.21µM* | 4% | 0.059µM*
Cc1ccc(CCNC(=O)C2CCN(c3nn4c(=O)cc(C)nc4s3)CC2)cc1 | 0% | ? | -5% | ?
CC(C)C(=O)Nc1cccc(C(=O)Nc2ccc(S(=O)(=O)N3CCOCC3)cc2)c1 | 8% | -11% | 2% | 10µM*
O=C(OCC(=O)N1CCc2ccccc21)c1ccc([N+](=O)[O-])o1 | -8% | . | . | .
